Data reported in PubChem BioAssay.
Several values for one entry are separate records, joined by “and”; a condition that tells them apart may be missing. Equal entries are not always repeated. Activity calls are given as the source filed them.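 How the source made its calls, unless noted: active means thallium flux through the channel raised or lowered by more than 3 SD from vehicle-only wells, actives on both sides; inactive means the rest.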

Legend:
[1] = stimulators of nuclear beta-catenin in C2C12, primary screen, imaging, WNT3A-conditioned medium, mouse C2C12, NPC library (AID 1117326; in the data active means nuclear beta-catenin stimulation mostly above about 4.2%, no sharp cut-off; inactive means mostly below about 10%); conditions: stronger effect = higher value
[2] = stimulators of insulin release from INS-1E, primary screen, cell-based, 5 mM glucose, NPC library (AID 1117329;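 active means compound raises insulin release from rat beta cells at 5 mM glucose, no numeric limit stated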); conditions: rat INS-1E insulin secretion, at 10 µM, stronger effect = higher value
[3] = growth inhibition of GSK3B-pretreated HCT116 cells – cell-based, CellTiter-Glo, 0.2 to 20 µM (AID 1117336;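 active means compounds lowering colon cancer cell viability after pretreatment blocking the GSK3B kinase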); conditions: HCT116 viability after GSK3B inhibitor, at 20 µM, stronger effect = higher value
[4] = inhibition of endothelial tube formation, primary screen, imaging, VEGF stimulated, CD31 staining, tube area, NPC library (AID 1117340;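 active means compound that reduces growth-factor-driven endothelial tube area in a mixed cell culture, no cutoff stated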); conditions: VEGF-stimulated ADSC/ECFC co-culture, at 10 µM, stronger effect = higher value
[5] = glucagon-like peptide 1 release enhancers, primary assay, NCI-H716 cell line, NPC library (AID 1117341;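 active means compound raises GLP1 secretion from the human gut endocrine cells, with no numeric limit stated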); conditions: NCI-H716 cells, at 10 µM, stronger effect = higher value
[6] = HCT116 colon cancer cell growth inhibition, primary screen, CellTiter-Glo luminescence, NPC library (AID 1117342;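 active means compounds that lower survival of HCT116 colon cancer cells in the luminescence readout, no numeric limit stated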); conditions: at 20 µM (top of the series)
[7] = CellTiter-Glo luminescent readout of SW480 viability loss, NPC library primary (AID 1117343;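 active means compounds that lower viability of the colon cancer cells in the luminescence readout, with no numeric limit stated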); conditions: CellTiter-Glo luminescence; at 20 µM (top of the series)
[8] = decreased DLD-1 cellular survival, CellTiter-Glo luminescent readout, NPC compound collection, primary HTS (AID 1117346;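 active means compounds that lower survival of DLD-1 colon cancer cells in the luminescence readout, no cutoff given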); conditions: DLD-1 viability, CellTiter-Glo luminescence; at 20 µM (top of the series)
[9] = target: 6-phosphogluconate dehydrogenase, decarboxylating (Homo sapiens) (UniProt P52209); assay: 6PGD enzyme inhibitors, primary screen, biochemical, human, recombinant enzyme, NADPH absorbance (AID 1159550;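 active means at least 20% inhibition of 6-phosphogluconate dehydrogenase activity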); conditions: recombinant 6PGD, NADPH absorbance 341 nm; at 10 µM; stronger effect = higher value
[10] = differential killing of epithelial or mesenchymal cells, primary screen, imaging, PC-3E GFP, TEM4-18 mCherry, co-culture (AID 1345086;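 active means compounds killing one labelled cell type while sparing the other, by normalised counts and ratio limits, not self-fluorescent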;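 on all read-outs here: cells exposed to compound for 72 h before imaging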;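 on red/green cell ratio (normalised): normalised mesenchymal count divided by normalised epithelial count so high means epithelial killing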); conditions: imaging cell counts, at 1 µM; for red/green cell ratio (normalised): actives lie on both sides, counts scaled to control wells, 1 = unselective
[11] = sensitizers of A549 cells to miR-34 induction, primary screen, imaging, A549 dox-inducible miR-34, nuclei and caspase counts (AID 1347080;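 active means compounds whose cell count with miR-34 switched on is under 0.7 times the count with it off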); conditions: A549 miR-34 inducible, Hoechst nuclei count, 48 h
[12] = survival rescue of mitochondrial mutant cells in low glucose, primary screen, MELAS cybrids, Rieske KO mouse fibroblasts, CellTiter-Glo (AID 1508586;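 active means mean z-score across replicates of 1.96 or higher in either the MELAS or the Rieske mutant cell line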;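 further: z relative to plate mean and SD of compound and empty wells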)
F380Y = assay: modulators of BK channel variants, profiling panel, selectivity assay, cell-based, U2OS BacMam, thallium flux, beta subunits (AID 1259406); conditions: at 30 µM;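 further: initial slope of Thallos dye fluorescence rise after thallium is added; log ratio against the mean of 0.3% DMSO vehicle wells on the same plate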
F380Y/beta1 = assay: as above; conditions: at 30 µM
F380Y/beta2Delta = assay: as above; conditions: at 30 µM
F380Y/beta4 = assay: as above; conditions: at 30 µM
[13] = target: Calcium-activated potassium channel subunit alpha-1 (Homo sapiens) + Leucine-rich repeat-containing protein 26 (Homo sapiens) (UniProt Q12791+Q2I0M4); assay: as above; conditions: F380Y/Slo1WT/gamma1, at 30 µM
R275C = assay: as above; conditions: at 30 µM
R275C/beta1 = assay: as above; conditions: at 30 µM
[14] = measured here: epithelial PC-3E GFP cell survival
[15] = measured here: mesenchymal TEM4-18 mCherry cell survival
[16] = measured here: total cells without miR-34 induction
[17] = MELAS cybrid survival, CellTiter-Glo 48 h, stronger effect = higher value
[18] = Rieske KO mouse fibroblast survival, CellTiter-Glo 72 h

Calcium-activated potassium channel subunit alpha-1 (Homo sapiens) + Leucine-rich repeat-containing protein 26 (Homo sapiens), sequence (Q2I0M4 whole entry, looked up, one chain of several): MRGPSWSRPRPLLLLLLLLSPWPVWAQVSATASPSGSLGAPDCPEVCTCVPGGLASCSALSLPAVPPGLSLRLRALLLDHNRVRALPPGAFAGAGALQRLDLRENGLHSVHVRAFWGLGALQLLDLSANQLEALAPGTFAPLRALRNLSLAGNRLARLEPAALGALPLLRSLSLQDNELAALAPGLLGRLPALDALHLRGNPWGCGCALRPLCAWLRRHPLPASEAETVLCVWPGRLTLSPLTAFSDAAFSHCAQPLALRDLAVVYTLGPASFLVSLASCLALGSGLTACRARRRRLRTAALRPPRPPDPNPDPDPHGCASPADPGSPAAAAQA
6-phosphogluconate dehydrogenase, decarboxylating (Homo sapiens), sequence (P52209 whole entry, looked up): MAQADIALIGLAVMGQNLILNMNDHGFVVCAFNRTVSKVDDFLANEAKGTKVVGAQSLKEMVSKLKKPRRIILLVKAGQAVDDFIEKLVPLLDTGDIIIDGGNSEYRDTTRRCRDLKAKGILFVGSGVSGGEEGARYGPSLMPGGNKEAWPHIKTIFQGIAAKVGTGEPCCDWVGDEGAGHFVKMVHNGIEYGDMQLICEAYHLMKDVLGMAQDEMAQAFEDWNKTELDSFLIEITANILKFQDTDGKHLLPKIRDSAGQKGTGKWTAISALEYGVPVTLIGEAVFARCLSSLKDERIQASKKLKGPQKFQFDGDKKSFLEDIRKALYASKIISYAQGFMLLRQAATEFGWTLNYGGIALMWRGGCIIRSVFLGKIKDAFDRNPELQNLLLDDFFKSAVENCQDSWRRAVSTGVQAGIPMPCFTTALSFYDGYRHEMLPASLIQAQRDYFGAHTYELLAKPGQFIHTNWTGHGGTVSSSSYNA

C=C(CC)C(=O)c1ccc(OCC(=O)O)c(Cl)c1Cl
0.92: normalised cell number [10, 14]
10500 and 9830 and 12200: cell count [11, 16]
-0.298 and 0.189: z-score [12, 18]
1.4%: nuclear beta-catenin stimulation ([1]; stimulation, at 2 µM)
0.9: normalised cell number [10, 15]
inactive: nuclear beta-catenin stimulation ([1]; at 10 µM) 3% | insulin secretion stimulation [2] -2.5% | viability decrease [3] 24.9% | GLP1 secretion stimulation [5] 3.1% | inhibition of viability [6] -25.8% | viability decrease (inhibition) [8] 14.8% | inhibition [9] 9.98% | red/green cell ratio (normalised) [10] 0.98 | z-score [12, 17] 0.232 and -0.08 | log fold change Tl+ flux (F380Y) -0.0103 | log fold change Tl+ flux (F380Y/beta1) 0.1 | log fold change Tl+ flux (F380Y/beta2Delta) -0.0325 | log fold change Tl+ flux (F380Y/beta4) 0.0312 | log fold change Tl+ flux [13] 0.0507 | log fold change Tl+ flux (R275C) -0.00646 | log fold change Tl+ flux (R275C/beta1) 0.0596
active: tube area decrease [4] 52.6% | viability decrease (inhibition) [7] 122%

CCN(CC)CCNC(=O)c1ccc(N)cc1
0.66: normalised cell number [10, 14]
0.59: normalised cell number [10, 15]
-0.144 and -0.31 and 0.675: z-score [12, 18]
inactive: nuclear beta-catenin stimulation ([1]; at 10 µM) 1.2% | insulin secretion stimulation [2] 1.1% | viability decrease [3] 1.4% | tube area decrease [4] 8.7% | GLP1 secretion stimulation [5] 2.8% | inhibition of viability [6] 15.3% | viability decrease (inhibition) [7] -11.5% | viability decrease (inhibition) [8] -4.7% | inhibition [9] 13.2% | red/green cell ratio (normalised) [10] 0.9 | z-score [12, 17] -0.241 and -0.159 and 0.703 | log fold change Tl+ flux (F380Y) -0.0589 | log fold change Tl+ flux (F380Y/beta1) 0.0223 | log fold change Tl+ flux (F380Y/beta2Delta) 0.0202 | log fold change Tl+ flux (F380Y/beta4) 0.0227 | log fold change Tl+ flux [13] 0.0259 | log fold change Tl+ flux (R275C) 0.0572 | log fold change Tl+ flux (R275C/beta1) -0.0679
2.4%: nuclear beta-catenin stimulation ([1]; stimulation, at 2 µM)

CN(C)CCCN1c2ccccc2CCc2ccccc21
1.14: normalised cell number [10, 15]
0.136 and -0.674: z-score [12, 18]
inactive: nuclear beta-catenin stimulation ([1]; at 10 µM) 0.8% | insulin secretion stimulation [2] 5.55% | tube area decrease [4] 0.8% | GLP1 secretion stimulation [5] 10% | inhibition of viability [6] 36.7% | viability decrease (inhibition) [8] -1.6% | inhibition [9] 2.5% | red/green cell ratio (normalised) [10] 1.07 | z-score [12, 17] -0.849 and -0.557 | log fold change Tl+ flux (F380Y/beta1) 0.0217 | log fold change Tl+ flux [13] 0.0488 | log fold change Tl+ flux (R275C) 0.0455 | log fold change Tl+ flux (R275C/beta1) 0.104
active: viability decrease [3] 57.9% | viability decrease (inhibition) [7] 70.5% | log fold change Tl+ flux (F380Y) 0.14 | log fold change Tl+ flux (F380Y/beta2Delta) 0.118 | log fold change Tl+ flux (F380Y/beta4) 0.133
-0.2%: nuclear beta-catenin stimulation ([1]; stimulation, at 2 µM)
1.07: normalised cell number [10, 14]

CC(C)(C)NCC(O)c1cc(O)cc(O)c1 (centres undefined)
-0.203: z-score [12, 18]
0.91: normalised cell number [10, 14]
inactive: nuclear beta-catenin stimulation ([1]; at 10 µM) 1.5% | insulin secretion stimulation [2] -1% | viability decrease [3] -25.1% | tube area decrease [4] -9.7% | GLP1 secretion stimulation [5] 1.4% | inhibition of viability [6] 3.9% | viability decrease (inhibition) [7] 20.2% | viability decrease (inhibition) [8] -3.5% | inhibition [9] -13.6% | red/green cell ratio (normalised) [10] 1.28 | z-score [12, 17] -0.672 | log fold change Tl+ flux (F380Y) 0.00388 | log fold change Tl+ flux (F380Y/beta1) -0.0587 | log fold change Tl+ flux (F380Y/beta2Delta) 0.0185 | log fold change Tl+ flux (F380Y/beta4) -0.0336 | log fold change Tl+ flux [13] 0.00552 | log fold change Tl+ flux (R275C) 0.00159 | log fold change Tl+ flux (R275C/beta1) -0.00541
10100 and 11300 and 12600: cell count [11, 16]
3.1%: nuclear beta-catenin stimulation ([1]; stimulation, at 2 µM)
1.16: normalised cell number [10, 15]

Nc1ccc(S(=O)(=O)c2ccc(N)cc2)cc1
10800 and 9580 and 11700: cell count [11, 16]
inactive: nuclear beta-catenin stimulation ([1]; at 10 µM) -0.7% | insulin secretion stimulation [2] -2.3% | viability decrease [3] -8.05% | tube area decrease [4] 8.8% | GLP1 secretion stimulation [5] -1.2% | inhibition of viability [6] 1.3% | viability decrease (inhibition) [8] 7.95% | inhibition [9] 14.4% | red/green cell ratio (normalised) [10] 1.31 | fold change ([11]; stronger effect = lower value, cell number ratio, induced over uninduced) 0.912 and 0.897 and 0.875 | z-score [12, 17] 0.848 | log fold change Tl+ flux (F380Y) 0.0363 | log fold change Tl+ flux (F380Y/beta1) -0.00845 | log fold change Tl+ flux (F380Y/beta2Delta) 0.0421 | log fold change Tl+ flux (F380Y/beta4) 0.0288 | log fold change Tl+ flux [13] -0.0163 | log fold change Tl+ flux (R275C) -0.00888 | log fold change Tl+ flux (R275C/beta1) -0.0191
-0.4%: nuclear beta-catenin stimulation ([1]; stimulation, at 2 µM)
2.46 and 1.04 and 1.7: fold change ([11]; measured here: relative caspase fold change +Dox/-Dox)
1.14: normalised cell number [10, 14]
active: viability decrease (inhibition) [7] 59.5%
9830 and 8600 and 10200: cell count ([11]; measured here: total cells with miR-34 induction, stronger effect = lower value)
0.158: z-score [12, 18]
1.49: normalised cell number [10, 15]

CC(CN1c2ccccc2Sc2ccccc21)N(C)C (centres undefined)
-0.4%: nuclear beta-catenin stimulation ([1]; stimulation, at 2 µM)
1.05: normalised cell number [10, 15]
inactive: nuclear beta-catenin stimulation ([1]; at 10 µM) 0% | insulin secretion stimulation [2] 7.9% | viability decrease [3] 28.6% | tube area decrease [4] 14.2% | GLP1 secretion stimulation [5] 5.7% | viability decrease (inhibition) [8] 28.8% | inhibition [9] 7.15% | red/green cell ratio (normalised) [10] 0.9 | z-score [12, 17] -0.251 and 0.0297 and -0.48 | log fold change Tl+ flux [13] -0.00524 | log fold change Tl+ flux (R275C) -0.00748
1.17: normalised cell number [10, 14]
-0.152 and -0.842 and 0.0934: z-score [12, 18]
active: inhibition of viability [6] 76.9% | viability decrease (inhibition) [7] 110% | log fold change Tl+ flux (F380Y) 0.2 | log fold change Tl+ flux (F380Y/beta1) 0.16 | log fold change Tl+ flux (F380Y/beta2Delta) 0.393 | log fold change Tl+ flux (F380Y/beta4) 0.26 | log fold change Tl+ flux (R275C/beta1) 0.305

Cc1ccc(Cl)c(Nc2ccccc2C(=O)O)c1Cl
inactive: nuclear beta-catenin stimulation ([1]; at 10 µM) 0.5% | insulin secretion stimulation [2] -1.1% | viability decrease [3] 8.4% | tube area decrease [4] 22.9% | GLP1 secretion stimulation [5] 5% | inhibition of viability [6] 35.8% | inhibition [9] 7.02% | red/green cell ratio (normalised) [10] 0.98 | z-score [12, 17] -0.277 and 0.657 | log fold change Tl+ flux (R275C) 0.0346
0.92: normalised cell number [10, 14]
0.9: normalised cell number [10, 15]
active: viability decrease (inhibition) [7] 58.5% | viability decrease (inhibition) [8] 78.5% | log fold change Tl+ flux (F380Y) 0.212 | log fold change Tl+ flux (F380Y/beta1) 0.408 | log fold change Tl+ flux (F380Y/beta2Delta) 0.243 | log fold change Tl+ flux (F380Y/beta4) 0.386 | log fold change Tl+ flux [13] 0.122 | log fold change Tl+ flux (R275C/beta1) 0.34
-0.131 and 0.573: z-score [12, 18]
1.2%: nuclear beta-catenin stimulation ([1]; stimulation, at 2 µM)

CCCNC(=O)NS(=O)(=O)c1ccc(Cl)cc1
8.3%: nuclear beta-catenin stimulation ([1]; stimulation, at 2 µM)
-0.188 and -0.232: z-score [12, 18]
1.29: normalised cell number [10, 15]
1.08: normalised cell number [10, 14]
inactive: nuclear beta-catenin stimulation ([1]; at 10 µM) 4.6% | insulin secretion stimulation [2] 1.5% | viability decrease [3] 4.6% | tube area decrease [4] -1.2% | GLP1 secretion stimulation [5] 6.4% | inhibition of viability [6] 2.7% | viability decrease (inhibition) [7] -4.3% | viability decrease (inhibition) [8] -8.8% | inhibition [9] 14.6% | red/green cell ratio (normalised) [10] 1.2 | z-score [12, 17] -0.244 and -0.535 | log fold change Tl+ flux (F380Y) -0.0312 | log fold change Tl+ flux (F380Y/beta1) 0.0557 | log fold change Tl+ flux (F380Y/beta2Delta) -0.00553 | log fold change Tl+ flux (F380Y/beta4) 0.0279 | log fold change Tl+ flux [13] -0.0083 | log fold change Tl+ flux (R275C) 0.0359 | log fold change Tl+ flux (R275C/beta1) 0.0476

CN(C)C(=O)Oc1ccc[n+](C)c1
1.15: normalised cell number [10, 14]
0.0482 and -0.383: z-score [12, 18]
inactive: nuclear beta-catenin stimulation ([1]; at 10 µM) 0.1% | insulin secretion stimulation [2] 0.95% | viability decrease [3] 10.7% | tube area decrease [4] -21.1% | GLP1 secretion stimulation [5] -3.2% | inhibition of viability [6] -1% | viability decrease (inhibition) [7] -8.3% | viability decrease (inhibition) [8] -12.1% | inhibition [9] -7.31% | red/green cell ratio (normalised) [10] 1.32 | z-score [12, 17] 0.178 and 0.175 | log fold change Tl+ flux (F380Y) -0.00126 | log fold change Tl+ flux (F380Y/beta1) 0.0465 | log fold change Tl+ flux (F380Y/beta2Delta) -0.0385 | log fold change Tl+ flux (F380Y/beta4) -0.0469 | log fold change Tl+ flux [13] 0.0382 | log fold change Tl+ flux (R275C) -0.0114 | log fold change Tl+ flux (R275C/beta1) -0.0401
1.53: normalised cell number [10, 15]
10.5%: nuclear beta-catenin stimulation ([1]; stimulation, at 2 µM)
